Experimental data taken from the supplement of paper PMC6089552.
± gives the standard deviation of the averaged measurements. The whole screen tested about 3,200 compounds, of which about 300 (9.4%) showed activity. This excerpt belongs to a sample that is enriched for actives.

System: A673/TR/shEF
Assay: cell viability (LOESS-normalised, relative to median of negative controls) (log2 ratio); higher = more viable cells (less compound effect), active = hit call of the paper (over 3 MAD below the median)
Settings: treatment time: 72 h
Method in brief: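 Doxycycline, present or absent from 24 h before compounds, was used to induce EWS-FLI1 shRNA knockdown in A673/TR/shEF Ewing sarcoma cells at 1,500 per well in 384-well plates. Cells then received library compounds at two or more concentrations, or DMSO controls, for three days. Viability was measured by CellTiter-Glo luminescence on an Envision reader, and per-plate LOESS correction, division by the negative-control median and log2 transformation followed.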

[1] = 0.25 µM, library screen: screen1, EWS-FLI1 expression: high (no doxycycline)
[2] = 0.25 µM, library screen: screen1, EWS-FLI1 expression: low (doxycycline-induced shRNA knockdown)
[3] = 2.5 µM, library screen: screen1, EWS-FLI1 expression: high (no doxycycline)
[4] = 2.5 µM, library screen: screen1, EWS-FLI1 expression: low (doxycycline-induced shRNA knockdown)
[5] = 0.25 µM, library screen: screen2, EWS-FLI1 expression: high (no doxycycline)
[6] = 0.25 µM, library screen: screen2, EWS-FLI1 expression: low (doxycycline-induced shRNA knockdown)
[7] = 2.5 µM, library screen: screen2, EWS-FLI1 expression: high (no doxycycline)
[8] = 2.5 µM, library screen: screen2, EWS-FLI1 expression: low (doxycycline-induced shRNA knockdown)
[9] = 0.103 µM, library screen: screen3, EWS-FLI1 expression: high (no doxycycline)
[10] = 0.103 µM, library screen: screen3, EWS-FLI1 expression: low (doxycycline-induced shRNA knockdown)
[11] = 0.308 µM, library screen: screen3, EWS-FLI1 expression: high (no doxycycline)
[12] = 0.308 µM, library screen: screen3, EWS-FLI1 expression: low (doxycycline-induced shRNA knockdown)
[13] = 0.926 µM, library screen: screen3, EWS-FLI1 expression: high (no doxycycline)
[14] = 0.926 µM, library screen: screen3, EWS-FLI1 expression: low (doxycycline-induced shRNA knockdown)
[15] = 2.8 µM, library screen: screen3, EWS-FLI1 expression: high (no doxycycline)
[16] = 2.8 µM, library screen: screen3, EWS-FLI1 expression: low (doxycycline-induced shRNA knockdown)
[17] = 8.3 µM, library screen: screen3, EWS-FLI1 expression: high (no doxycycline)
[18] = 8.3 µM, library screen: screen3, EWS-FLI1 expression: low (doxycycline-induced shRNA knockdown)
[19] = 25 µM, library screen: screen3, EWS-FLI1 expression: high (no doxycycline)
[20] = 25 µM, library screen: screen3, EWS-FLI1 expression: low (doxycycline-induced shRNA knockdown)

Structure (SMILES): COc1cc(O)c2c(=O)cc(-c3ccc(OC)c(-c4c(O)cc(O)c5c(=O)cc(-c6ccc(O)cc6)oc45)c3)oc2c1
- cell viability (log2) [1]: 0.0329 (inactive)
- cell viability (log2) [2]: 0.0664 (inactive)
- cell viability (log2) [3]: 0.144 (inactive)
- cell viability (log2) [4]: -0.0351 (inactive)

Structure (SMILES): CC(=O)OCC(=O)[C@@]1(O)CC[C@H]2[C@@H]3CC[C@@H]4C[C@H](OC(C)=O)CC[C@]4(C)[C@H]3C(=O)C[C@@]21C
- cell viability (log2) [1]: 0.118 (inactive)
- cell viability (log2) [2]: 0.0343 (inactive)
- cell viability (log2) [3]: 0.0611 (inactive)
- cell viability (log2) [4]: -0.0696 (inactive)

Structure (SMILES): NC(CCC(=O)NCS(=O)(=O)O)C(=O)O (configuration not stated)
- cell viability (log2) [5]: 0.192 (inactive)
- cell viability (log2) [6]: 0.0399 (inactive)
- cell viability (log2) [7]: 0.0879 (inactive)
- cell viability (log2) [8]: 0.0533 (inactive)

Structure (SMILES): N/C(=N/c1nc2ccccc2o1)NC(=O)c1cccc(Br)c1
- cell viability (log2) [1]: 0.0693 (inactive)
- cell viability (log2) [2]: -0.0125 (inactive)
- cell viability (log2) [3]: 0.162 (inactive)
- cell viability (log2) [4]: -0.0831 (inactive)

Structure (SMILES): CN(Cc1ccccc1)C(=O)C=Cc1ccc([N+](=O)[O-])cc1
- cell viability (log2) [1]: 0.0837 (inactive)
- cell viability (log2) [2]: 0.078 (inactive)
- cell viability (log2) [3]: 0.013 (inactive)
- cell viability (log2) [4]: 0.137 (inactive)

Structure (SMILES): COc1ccc(OC)c(C2NC(=S)NC(C)=C2C(=O)Nc2ccccc2Cl)c1 (configuration not stated)
- cell viability (log2) [1]: 0.0287 (inactive)
- cell viability (log2) [2]: 0.0702 (inactive)
- cell viability (log2) [3]: 0.112 (inactive)
- cell viability (log2) [4]: 0.148 (inactive)

Structure (SMILES): CC(=O)[C@]1(O)Cc2c(O)c3c(c(O)c2[C@@H](O[C@H]2C[C@H](N)[C@H](O)[C@H](C)O2)C1)C(=O)c1ccccc1C3=O
- cell viability (log2) [5]: -2.37 (active)
- cell viability (log2) [6]: -0.307 (active)
- cell viability (log2) [7]: -3.12 (active)
- cell viability (log2) [8]: -0.984 (active)

Structure (SMILES): COc1cccc2c1C(=O)c1c(O)c3c(c(O)c1C2=O)C[C@@](O)(C(=O)CO)C[C@@H]3O[C@H]1C[C@H](N)[C@H](O)[C@H](C)O1
- cell viability (log2) [9]: -0.177 (inactive)
- cell viability (log2) [10]: -0.0878 (inactive)
- cell viability (log2) [11]: -0.86 (active)
- cell viability (log2) [12]: -0.36 (active)
- cell viability (log2) [13]: -1.59 (active)
- cell viability (log2) [14]: -0.403 (active)
- cell viability (log2) [15]: -2.62 (active)
- cell viability (log2) [16]: -1.5 (active)
- cell viability (log2) [17]: -4.26 (active)
- cell viability (log2) [18]: -4.27 (active)
- cell viability (log2) [19]: -4.05 (active)
- cell viability (log2) [20]: -4.25 (active)

Structure (SMILES): COc1cccc2c1C(=O)c1c(O)c3c(c(O)c1C2=O)C[C@@](O)(C(=O)CO)C[C@@H]3O[C@H]1C[C@H](N)[C@@H](O)[C@H](C)O1
- cell viability (log2) [9]: -0.347 (active)
- cell viability (log2) [10]: -0.195 (active)
- cell viability (log2) [11]: -1.12 (active)
- cell viability (log2) [12]: -0.399 (active)
- cell viability (log2) [13]: -1.58 (active)
- cell viability (log2) [14]: -0.41 (active)
- cell viability (log2) [15]: -3.26 (active)
- cell viability (log2) [16]: -1.19 (active)
- cell viability (log2) [17]: -4.26 (active)
- cell viability (log2) [18]: -4.27 (active)
- cell viability (log2) [19]: -4.26 (active)
- cell viability (log2) [20]: -4.25 (active)

Structure (SMILES): COc1cccc2c1C(=O)c1c(O)c3c(c(O)c1C2=O)C[C@@](O)(C(C)=O)C[C@@H]3O[C@H]1C[C@H](N)[C@H](O)[C@H](C)O1
- cell viability (log2) [9]: -0.695 (active)
- cell viability (log2) [10]: -0.133 ± 0.18
- cell viability (log2) [5]: -1.6 (active)
- cell viability (log2) [6]: -0.269 (active)
- cell viability (log2) [11]: -1.27 (active)
- cell viability (log2) [12]: -0.403 (active)
- cell viability (log2) [13]: -2.5 (active)
- cell viability (log2) [14]: -0.592 (active)
- cell viability (log2) [7]: -2.54 (active)
- cell viability (log2) [8]: -0.371 (active)
- cell viability (log2) [15]: -3.11 (active)
- cell viability (log2) [16]: -1.48 (active)
- cell viability (log2) [17]: -4.09 (active)
- cell viability (log2) [18]: -3.66 (active)
- cell viability (log2) [19]: -4.26 (active)
- cell viability (log2) [20]: -4.25 (active)

Structure (SMILES): Cc1cccc(-n2ncc3c(N4CCCC4)ncnc32)c1
- cell viability (log2) [1]: 0.069 (inactive)
- cell viability (log2) [2]: 0.0339 (inactive)
- cell viability (log2) [3]: 0.118 (inactive)
- cell viability (log2) [4]: 0.0767 (inactive)

Structure (SMILES): COc1cc(-c2oc3c(OC)c(O)cc(O)c3c(=O)c2O)ccc1O
- cell viability (log2) [1]: 0.0554 (inactive)
- cell viability (log2) [2]: 0.0375 (inactive)
- cell viability (log2) [3]: 0.0118 (inactive)
- cell viability (log2) [4]: 0.0806 (inactive)

Structure (SMILES): COc1ccc(OC)c(CN2CCN(Cc3c[nH]c4ccccc34)CC2)c1
- cell viability (log2) [1]: 0.113 (inactive)
- cell viability (log2) [2]: 0.0685 (inactive)
- cell viability (log2) [3]: 0.072 (inactive)
- cell viability (log2) [4]: 0.0923 (inactive)

Structure (SMILES): C[C@@H](O)[C@H]1C(=O)N2C(C(=O)[O-])=C(SC3Cn4cnc[n+]4C3)[C@H](C)[C@H]12 (some centres not stated)
- cell viability (log2) [9]: 0.0935 (inactive)
- cell viability (log2) [10]: 0.0362 (inactive)
- cell viability (log2) [11]: 0.108 (inactive)
- cell viability (log2) [12]: 0.0849 (inactive)
- cell viability (log2) [13]: 0.0657 (inactive)
- cell viability (log2) [14]: 0.0643 (inactive)
- cell viability (log2) [15]: 0.107 (inactive)
- cell viability (log2) [16]: 0.0482 (inactive)
- cell viability (log2) [17]: 0.0477 (inactive)
- cell viability (log2) [18]: 0.0712 (inactive)
- cell viability (log2) [19]: 0.131 (inactive)
- cell viability (log2) [20]: 0.0731 (inactive)

Structure (SMILES): CN=c1nc(C2C=CC=CC2)n(C2C=CC=CC2)s1 (configuration not stated)
- cell viability (log2) [5]: 0.18 (inactive)
- cell viability (log2) [6]: 0.0729 (inactive)
- cell viability (log2) [7]: 0.119 (inactive)
- cell viability (log2) [8]: 0.0881 (inactive)

Structure (SMILES): C/C(=C\CO)CCC[C@H](C)CCC[C@H](C)CCCC(C)C
- cell viability (log2) [1]: 0.0657 (inactive)
- cell viability (log2) [2]: 0.0273 (inactive)
- cell viability (log2) [3]: 0.135 (inactive)
- cell viability (log2) [4]: -0.104 (inactive)

Structure (SMILES): CCCCC[C@@H](CC(=O)O)C(=O)O
- cell viability (log2) [1]: 0.0401 (inactive)
- cell viability (log2) [2]: 0.147 (inactive)
- cell viability (log2) [3]: 0.16 (inactive)
- cell viability (log2) [4]: 0.126 (inactive)

Structure (SMILES): CO[C@H]1C=CC2CCN3CCC4=C(CC(=O)OC4)[C@]23C1 (some centres not stated)
- cell viability (log2) [5]: 0.124 (inactive)
- cell viability (log2) [6]: 0.124 (inactive)
- cell viability (log2) [7]: 0.0895 (inactive)
- cell viability (log2) [8]: 0.152 (inactive)

Structure (SMILES): CC1(C)OC(=O)C=C[C@@]2(C)C1C[C@@H](O)[C@]1(C)C2CC[C@@]2(C)[C@H](c3ccoc3)OC(=O)C3OC321 (some centres not stated)
- cell viability (log2) [1]: 0.0796 (inactive)
- cell viability (log2) [2]: 0.0686 (inactive)
- cell viability (log2) [3]: 0.159 (inactive)
- cell viability (log2) [4]: 0.0743 (inactive)
